Experimental data reported in PubChem BioAssay (NCI).
This is part of a sample that, as a whole, favours compounds with a hit. Of some 79,000 tested, about 15% had one in any assay. Active and inactive are the calls of the source. Rule as the data show it: active = growth inhibition above about 70%; inactive = the rest.

What was measured:
[1] = NCI Yeast Anticancer Drug Screen. Data for the rad52 strain (AID 147);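 also: 0% = growth of vehicle-treated control cultures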; settings: S. cerevisiae rad52 mutant growth inhibition, active compounds read high
Summary of the method: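 Here a repair-compromised yeast strain receives each compound; its growth is then quantified and normalised to vehicle-only controls.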

[2] = NCI Yeast Anticancer Drug Screen. Data for the wt1 strain (AID 149);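 also: 0% = growth of vehicle-treated wt1 cultures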; settings: S. cerevisiae wt1 strain (SPY 50644) growth inhibition, active compounds read high
Summary of the method: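 Vehicle-normalised growth inhibition; strain wt1; compound exposure.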

[3] = NCI Yeast Anticancer Drug Screen. Data for the rad50EPP+ strain (AID 151);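 also: 0% = growth of vehicle-treated control cultures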; settings: S. cerevisiae rad50 mutant strain, active compounds read high
Summary of the method: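 Read-out is yeast growth inhibition relative to vehicle; cells used were the rad50EPP+ strain.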

[4] = NCI Yeast Anticancer Drug Screen. Data for the mgt1 strain (AID 153); settings: S. cerevisiae mgt1 mutant growth inhibition, active compounds read high
Summary of the method: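 Measured: inhibition of mgt1 yeast growth by compound, normalized to vehicle-treated cultures.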

[5] = NCI Yeast Anticancer Drug Screen. Data for the rad50 strain (AID 155);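 also: 0% = growth of vehicle-only cultures of the same strain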; settings: S. cerevisiae rad50 strain growth inhibition, active compounds read high
Summary of the method: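 A DNA repair-deficient yeast mutant serves as the test organism; compound-induced growth inhibition is calculated against vehicle-treated cells.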

[6] = NCI Yeast Anticancer Drug Screen. Data for the mec2-1 strain (AID 157); settings: S. cerevisiae mec2-1 strain, active compounds read high
Summary of the method: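 Using mec2-1 yeast: add compound, measure growth, express inhibition versus vehicle-treated cultures.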

[7] = NCI Yeast Anticancer Drug Screen. Data for the rad14 strain (AID 159);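 also: 0% = growth of vehicle-treated control cultures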; settings: S. cerevisiae rad14 strain growth inhibition, active compounds read high
Summary of the method: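 Vehicle-treated cultures served as the baseline for growth inhibition of a DNA repair-mutant yeast strain exposed to each compound.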

[8] = NCI Yeast Anticancer Drug Screen. Data for the sgs1 mgt1 strain (AID 161);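 also: 0% = growth of cultures given vehicle only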; settings: S. cerevisiae sgs1 mgt1 strain, active compounds read high
Summary of the method: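 Growth of a repair-deficient yeast mutant was monitored after compound treatment and expressed as inhibition relative to vehicle-treated cultures.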

[9] = NCI Yeast Anticancer Drug Screen. Data for the CLN2oe strain (AID 163);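 also: 0% = growth of vehicle-only control cultures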; settings: S. cerevisiae CLN2oe strain, active compounds read high
Summary of the method: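 Whole-cell yeast growth assay. A strain engineered for altered cell-cycle control received compound, and inhibition relative to vehicle-treated cultures was recorded.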

[10] = NCI Yeast Anticancer Drug Screen. Data for the cln2 rad14 strain (AID 165);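 also: 0% = growth equal to vehicle treated cultures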; settings: S. cerevisiae cln2 rad14 strain, active compounds read high
Summary of the method: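 Yeast strain cln2 rad14, bearing defects in cell cycle control and DNA repair, serves as the test system; values reflect growth inhibition compared with vehicle.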

[11] = NCI Yeast Anticancer Drug Screen. Data for the bub3 strain (AID 167); settings: S. cerevisiae bub3 mutant strain, active compounds read high
Summary of the method: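 Inhibition values come from growth of compound-treated mutant yeast normalised to vehicle-treated controls.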

[12] = NCI Yeast Anticancer Drug Screen. Data for the wt2 strain (AID 169);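 also: 0% = growth of vehicle-treated yeast cultures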; settings: S. cerevisiae wt2 strain growth inhibition, active compounds read high
Summary of the method: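 Treated yeast vs. vehicle-treated yeast: growth inhibition determined.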

[13] = NCI Yeast Anticancer Drug Screen. Data for the mlh1 strain (AID 171);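 also: 0% = growth of vehicle-treated control cultures of the same strain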; settings: S. cerevisiae mlh1 strain growth inhibition, active compounds read high
Summary of the method: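 A yeast strain with a defined genetic lesion serves as the test organism. Cultures receive compound or vehicle, and growth is measured.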

[14] = NCI Yeast Anticancer Drug Screen. Data for the sgs1 strain (AID 173);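 also: 0% = growth of vehicle-only control cultures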; settings: S. cerevisiae sgs1 mutant, active compounds read high
Summary of the method: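 A genetically defined yeast mutant is incubated with the test compound, and its growth is compared to that of the same strain given vehicle.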

[15] = NCI Yeast Anticancer Drug Screen. Data for the mlh1 rad18 strain (AID 175); settings: S. cerevisiae mlh1 rad18 strain growth inhibition, active compounds read high
Summary of the method: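 Steps: expose repair-defective yeast to compound; measure growth; express inhibition against vehicle-treated controls.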

[16] = NCI Yeast Anticancer Drug Screen. Data for the rad18 strain (AID 177); settings: S. cerevisiae rad18 mutant growth inhibition, active compounds read high
Summary of the method: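 Measured value is growth inhibition of a yeast strain bearing a DNA repair alteration, referenced to vehicle-treated cells.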

[17] = at 5.0 µM (retest, dose inferred, filed as 0.5)
[18] = at 50.0 µM (retest, dose inferred, filed as 5.0)

Measured: growth inhibition

Cc1cc(C(C)(C)CC(C)(C)C)ccc1O
inactive: [1]; at 1.2 µM -22% | [1]; at 3.7 µM -45% | [1]; at 11.0 µM 15% | [2]; at 1.2 µM -1% | [2]; at 3.7 µM -22% | [2]; at 11.0 µM 17% | [3]; at 1.2 µM -16% | [3]; at 3.7 µM -16% | [3]; at 11.0 µM 1% | [3]; at 33.0 µM 60% | [4]; at 1.2 µM -52% | [4]; at 3.7 µM -66% | [4]; at 11.0 µM -37% | [5]; at 1.2 µM 12% | [5]; at 3.7 µM 11% | [5]; [17] 25% | [5]; at 11.0 µM 38% | [6]; at 1.2 µM -41% | [6]; at 3.7 µM -58% | [6]; [17] 28% | [6]; at 11.0 µM 3% | [7]; at 1.2 µM -3% | [7]; at 3.7 µM -30% | [7]; at 11.0 µM 16% | [8]; [17] -14% | [9]; at 1.2 µM -31% | [9]; at 3.7 µM -28% | [9]; at 11.0 µM -17% | [10]; [17] 55% | [11]; at 1.2 µM -9% | [11]; at 3.7 µM -49% | [11]; [17] 6% | [11]; at 11.0 µM 32% | [12]; at 1.2 µM -20% | [12]; at 3.7 µM -34% | [12]; at 11.0 µM -10% | [13]; at 1.2 µM -16% | [13]; at 3.7 µM -53% | [13]; at 11.0 µM -16% | [14]; at 1.2 µM -17% | [14]; at 3.7 µM -38% | [14]; at 11.0 µM 14% | [15]; [17] 26% | [16]; at 1.2 µM -13% | [16]; at 3.7 µM -42% | [16]; at 11.0 µM 36%
active: [1]; at 33.0 µM 98% | [1]; at 100.0 µM 98% | [2]; at 33.0 µM 99% | [2]; at 100.0 µM 99% | [3]; at 100.0 µM 99% | [4]; at 33.0 µM 98% | [4]; at 100.0 µM 99% | [5]; at 33.0 µM 98% | [5]; [18] 79% | [5]; at 50.0 µM 92.3% | [5]; at 100.0 µM 99% | [6]; at 33.0 µM 99% | [6]; [18] 70% | [6]; at 50.0 µM 91.8% | [6]; at 100.0 µM 99% | [7]; at 33.0 µM 99% | [7]; at 100.0 µM 99% | [8]; [18] 99% | [8]; at 50.0 µM 93.7% | [9]; at 33.0 µM 98% | [9]; at 100.0 µM 99% | [10]; [18] 98% | [10]; at 50.0 µM 92.8% | [11]; at 33.0 µM 98% | [11]; [18] 99% | [11]; at 50.0 µM 92.4% | [11]; at 100.0 µM 99% | [12]; at 33.0 µM 99% | [12]; at 100.0 µM 99% | [13]; at 33.0 µM 95% | [13]; at 100.0 µM 99% | [14]; at 33.0 µM 99% | [14]; at 100.0 µM 99% | [15]; [18] 73% | [15]; at 50.0 µM 92.9% | [16]; at 33.0 µM 98% | [16]; at 100.0 µM 98%
